These results are taken from PubChem BioAssay (NCATS).

The nature of assay [1]: AP1 Signaling Pathway (AID 357).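 Further: ME-180 reporter cells stimulated with EGF at its EC50 level; on the % scale 0 is the no-effect control and ±100 the full control effect.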 The procedure, abridged: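 Modulation of EGF-driven AP-1 transcription was assessed with a beta-lactamase reporter in ME-180 cells. Compound and EC50 EGF were co-incubated 5 hours at 37 °C before 2.5-hour CCF4 loading at room temperature and dual-emission reading.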
For assay [2], the target named is Cytochrome P450 1A2 (Homo sapiens) (UniProt P05177). Description: p450-cyp1a2 (AID 410; calls by dose curve; further: potency means the concentration at half of the fitted maximal effect;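 on activity change, negative = inhibition: -100% = full effect of reference inhibitor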). The procedure, abridged: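 Human CYP1A2 (20nM) demethylated Luciferin-ME at its Km (100uM) in 100mM KPO4. After 10 min compound preincubation, NADPH regeneration ran the reaction 60 min at room temperature. Luciferin was read by luminescence, normalized to 57 uM furafylline.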
Cytochrome P450 1A2 (Homo sapiens), sequence (P05177 whole entry, looked up): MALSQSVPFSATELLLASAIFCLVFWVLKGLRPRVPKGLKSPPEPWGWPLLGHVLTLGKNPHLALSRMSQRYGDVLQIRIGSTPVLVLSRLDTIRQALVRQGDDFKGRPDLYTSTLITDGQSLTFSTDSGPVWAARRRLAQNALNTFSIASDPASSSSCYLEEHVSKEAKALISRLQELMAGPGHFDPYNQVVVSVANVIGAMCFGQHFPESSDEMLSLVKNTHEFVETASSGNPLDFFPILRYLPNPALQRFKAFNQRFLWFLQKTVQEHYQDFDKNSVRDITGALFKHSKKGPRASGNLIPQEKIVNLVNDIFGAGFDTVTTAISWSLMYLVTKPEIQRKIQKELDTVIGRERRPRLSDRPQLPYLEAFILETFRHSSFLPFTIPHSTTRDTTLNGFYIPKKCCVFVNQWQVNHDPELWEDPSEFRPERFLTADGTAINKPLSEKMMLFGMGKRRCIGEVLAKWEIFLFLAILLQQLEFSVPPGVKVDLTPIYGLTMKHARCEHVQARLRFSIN

Assay [3] can be described thus: Stat Signaling Pathway (AID 446).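 Further: ME-180 cervical cancer cells given 40 pM IL-6 alongside compound; SIE-controlled beta-lactamase reporter measured as 460/530 nm FRET emission ratio; on the % scale 0 is the no-effect control and ±100 the full control effect.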 The procedure, abridged:
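IL-6/STAT signaling read in ME-180 cells via an SIE beta-lactamase reporter. Stimulus was 40 pM IL-6 (its AC50) for 5 hrs, so both activation and inhibition register.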

Assay [4] deals with Glucocorticoid receptor (Homo sapiens) (UniProt P04150). Description: GR-GFP Redistribution (AID 450;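 active means compounds whose dose series gives a full or clear partial fitted curve of increased nuclear translocation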; further: potency means the concentration at half of the fitted maximal effect). The following applies: U2OS GR-GFP nuclear translocation, laser cytometry, 2 h.
Glucocorticoid receptor (Homo sapiens), sequence (P04150 whole entry, looked up): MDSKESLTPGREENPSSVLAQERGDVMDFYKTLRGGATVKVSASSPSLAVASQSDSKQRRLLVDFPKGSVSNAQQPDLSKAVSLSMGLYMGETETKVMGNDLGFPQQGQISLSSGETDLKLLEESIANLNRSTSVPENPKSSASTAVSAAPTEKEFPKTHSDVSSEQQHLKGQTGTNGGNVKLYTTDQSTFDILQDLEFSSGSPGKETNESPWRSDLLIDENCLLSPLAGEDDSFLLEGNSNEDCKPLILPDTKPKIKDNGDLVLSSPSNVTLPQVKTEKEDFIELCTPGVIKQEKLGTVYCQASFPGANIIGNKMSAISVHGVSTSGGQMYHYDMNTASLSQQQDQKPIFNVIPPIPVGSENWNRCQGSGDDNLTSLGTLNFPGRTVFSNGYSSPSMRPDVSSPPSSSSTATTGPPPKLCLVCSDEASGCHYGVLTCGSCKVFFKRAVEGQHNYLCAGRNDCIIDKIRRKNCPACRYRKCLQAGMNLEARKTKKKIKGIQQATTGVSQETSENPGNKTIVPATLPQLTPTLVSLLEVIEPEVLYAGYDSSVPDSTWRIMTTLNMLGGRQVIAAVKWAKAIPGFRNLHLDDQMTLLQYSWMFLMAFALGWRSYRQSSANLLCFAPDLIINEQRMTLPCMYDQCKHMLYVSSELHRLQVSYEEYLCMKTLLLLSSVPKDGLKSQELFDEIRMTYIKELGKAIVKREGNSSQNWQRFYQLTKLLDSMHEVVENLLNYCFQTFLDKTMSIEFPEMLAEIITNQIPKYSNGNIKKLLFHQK
For assay [5] the target is unchanged. Briefly: GR-EFC Redistribution (AID 451; calls by dose curve; further: potency means the concentration at half of the fitted maximal effect). The conditions noted are these: CHO-K1 GR-EFC translocation, beta-gal luminescence, 2 h. The procedure, abridged:
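CHO-K1 cells stably expressing nuclear-localized β-gal enzyme acceptor and GR fused C-terminally to the enzyme donor fragment; ligand-driven nuclear translocation restores β-gal by complementation. Compounds titrated up to 46 uM final, 2 h at 37 °C; luminescence read.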

For assay [6], the target named is Mitogen-activated protein kinase 10 (Mus musculus) (UniProt Q61831). Description: JNK3 AlphaScreen Assay (AID 530).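 Further: kinase came from lysate of stimulated human HepG2 cells; signal reports phosphorylation of biotinylated GST-cJun 1-79 at Ser73 with 10 µM ATP; on the % scale 0 is the no-effect control and ±100 the full control effect.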 The procedure, abridged:
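JNK3 came from HepG2 lysates pre-activated with IL-1beta and TNF-alpha and phosphorylated biotinylated GST-cJun (1-79) at 10 uM ATP, pH 7.6, room temperature. Compounds were titrated. AlphaScreen signal used anti-phospho-cJun (Ser73) antibody.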

A short description of assay [7]: Cell Viability - BJ (AID 421; calls by dose curve;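 further: potency means the concentration at half of the fitted maximal effect; cells exposed to compound for 40 hours at 37 °C before readout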). The following applies: BJ fibroblast viability, qHTS. The essentials:
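Quantitative HTS: ATP depletion in BJ cells after 40 hr compound exposure in complete culture medium, detected with CellTiter-Glo; AC50 from standard Hill fits.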

Assay [8] is described as follows: Cell Viability - Jurkat (AID 426;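 active means dose-dependent loss of cell ATP signal giving a full or clear fitted curve, ranked by lower potency value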; further: potency means the concentration at half of the fitted maximal effect). The following applies: qHTS. The essentials:
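Jurkat (clone E6-1, human T-cell leukemia) cells, 5000/well in complete medium, were exposed to compound for 40 hr at 37 °C. Viability was read as intracellular ATP by CellTiter-Glo luminescence; AC50 came from Hill fits of concentration-response data.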

A short description of assay [9]: Cell Viability - Hek293 (AID 427;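 active means compounds whose dose-response curve shows a full or clear partial loss of cell viability, called from curve shape rather than a numeric limit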;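 further: potency means the concentration at half of the fitted maximal effect; cells exposed to compound for 40 hours at 37 °C before reading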). The conditions noted are these: qHTS. The essentials:
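AC50 values derive from Hill-modelled concentration-response of ATP-based luminescence, normalized between DMSO-only and 100 uM tamoxifen controls. Cells were exposed in complete culture medium for 40 hr at 37 °C before detection.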

A short description of assay [10]: Cell Viability - HepG2 (AID 433; calls by dose curve;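 further: potency means the concentration at half of the fitted maximal effect; potency for ATP loss meaning cytotoxicity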). The following applies: qHTS. The procedure, abridged: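 ATP luminescence (CellTiter-Glo) after 40 h compound exposure, 37 °C, HepG2, 1500 cells/well, complete medium. Normalized: DMSO = basal, 100 uM tamoxifen = 100% inhibition. AC50 via standard Hill equation.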
A short description of assay [11]: Cell Viability - MRC5 (AID 434; calls by dose curve;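 further: potency means the concentration at half of the fitted maximal effect; potency reflects cytotoxicity seen as loss of intracellular ATP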). The following applies: MRC5 lung fibroblast viability, qHTS. The procedure, abridged:
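MRC5 normal human lung fibroblasts (1500/well) were treated with compounds for 40 hr at 37 °C in complete medium, and viable cells were measured as intracellular ATP by CellTiter-Glo luminescence. AC50 came from Hill fits, normalized to DMSO and 100 uM tamoxifen.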

The nature of assay [12]: Cell Viability - SK-N-SH (AID 435; calls by dose curve; further: potency means the concentration at half of the fitted maximal effect). The following applies: SK-N-SH neuroblastoma cell viability qHTS. The essentials: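 CellTiter-Glo ATP luminescence, 20 min RT read; cells pre-plated 5 hr, compound 40 hr at 37 °C, 1500 cells/well, complete medium. Normalized DMSO = 0, 100 uM tamoxifen = 100% inhibition; Hill-fit AC50.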
The nature of assay [13]: NFAT Signaling Pathway (AID 444).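 Further: carbachol stimulus at about its EC50 of 1 µM final; on the % scale 0 is the no-effect control and ±100 the full control effect.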 The following applies: Jurkat NFAT-bla M1, carbachol, beta-lactamase ratio, 5 h. The essentials: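 Jurkat cells carrying an NFAT-driven β-lactamase reporter and co-transfected muscarinic M1 receptor were treated with compound plus carbachol (1 uM final, an EC50 level) for 5 h at 37 °C. CCF4 loading followed for 1 h at RT; 460/530 nm ratio gave %activity.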

The nature of assay [14]: Cell Viability - N2a (AID 540; active means well fitted curve in the direction sought with a large enough effect; an effect the other way counts as inactive or inconclusive;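 further: plate controls were DMSO alone for no effect and tamoxifen control for full effect; nearly all actives have a fitted effect of over 45% in size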). The following applies: N2a mouse neuroblastoma cell viability; activity change, negative = cytotoxicity: at 92.2 µM (top of the series). The essentials:
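Mouse neuroblastoma N2a cells (1500/well) were preincubated 5 hr at 37 °C, then exposed to compounds for 40 hr at 37 °C in complete medium. Viability was read as intracellular ATP by CellTiter-Glo luminescence; AC50 from Hill fits.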

Assay [15] is described as follows: Cell Viability - NIH 3T3 (AID 541; active means well fitted curve in the direction sought with a large enough effect; an effect the other way counts as inactive or inconclusive;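 further: plate controls were DMSO alone for no effect and tamoxifen positive control for full effect; nearly all actives have a fitted effect of over 25% in size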). The conditions noted are these: NIH 3T3 cell viability, qHTS; activity change, negative = cytotoxicity: at 92.2 µM (top of the series). The procedure, abridged: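 NIH 3T3 mouse embryo fibroblasts (1000 cells/well) were plated in complete medium and treated with compound for 40 hr at 37 °C. Viability was read as intracellular ATP by CellTiter-Glo luminescence; AC50 values came from Hill-equation fits of concentration-response data.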

Assay [16] is described as follows: Cell Viability - HUV-EC-C (AID 542; active means well fitted curve in the direction sought with a large enough effect; an effect the other way counts as inactive or inconclusive; further: on the % scale 0 is the no-effect control and ±100 the full control effect; nearly all actives have a fitted effect of over 35% in size). The procedure, abridged: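 HUV-EC-C normal human vascular endothelial cells, 1000 cells/well, pre-incubated 5 hr at 37 °C, then exposed to compounds for 40 hr at 37 °C in complete medium. Viability measured as intracellular ATP by CellTiter-Glo luminescence; AC50 from Hill fits.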
Assay [17] in a line: Cell Viability - SH-SY5Y (AID 544; active means well fitted curve in the direction sought with a large enough effect; an effect the other way counts as inactive or inconclusive;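 further: 0% = DMSO alone and -100% = 100 µM tamoxifen; nearly all actives have a fitted effect of over 55% in size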). The conditions noted are these: SH-SY5Y neuroblastoma cell viability; viability change, negative = cytotoxic: at 92.2 µM (top of the series). The procedure, abridged: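 Human neuroblastoma SH-SY5Y cells (1500/well) in complete medium were exposed to compounds for 40 hr at 37 °C; intracellular ATP was then quantified by CellTiter-Glo luminescence after 20 min at room temperature. AC50 came from Hill-equation concentration-response fits.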

A short description of assay [18]: Cell Viability - Renal Proximal Tubule (AID 545; active means well fitted curve in the direction sought with a large enough effect; an effect the other way counts as inactive or inconclusive;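 further: 0% = DMSO only and -100% = 100 µM tamoxifen; nearly all actives have a fitted effect of over 40% in size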). The essentials:
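Rat kidney proximal tubule cells, freshly isolated; 1000 cells/well, 5 hr settle, compound 40 hr 37 °C. CellTiter-Glo 20 min RT, luminescence read. AC50 by standard Hill fit.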

The nature of assay [19]: Cell Viability - Mesenchymal (AID 546; active means well fitted curve in the direction sought with a large enough effect; an effect the other way counts as inactive or inconclusive;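 further: cells exposed to compound for 40 hours before reading; 0% = DMSO only and -100% = 100 µM tamoxifen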). The essentials: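 Normal human renal glomerulus-derived kidney mesenchymal cells, 1000 per well in complete medium, were treated with compounds for 40 hr at 37 °C. Viability was read as intracellular ATP by CellTiter-Glo luminescence; AC50 values came from Hill-equation fits of qHTS concentration-response data.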

Molecules are shown by their SMILES. Several values for one entry are separate records, joined by “and”; a condition that tells them apart may be missing. Identical values can stand only once. Records with an inconclusive call do not appear. A structure can be active in one record and inactive in another. Activity calls are given as the source filed them. Unless noted, the call rests on the fitted dose curve; in most records, active means well fitted curve in either direction with a large enough effect (not every such curve was filed as active); inconclusive means small, poorly fitted or top-dose-only effect, or another doubt; inactive means flat fitted curve, though single readings scatter.

`Cc1cc(C(C)(C)C)cc(C)c1CC1=NCCN1`: the compound was classed as inactive in assay [1], in assay [3] and in assay [6]. The Potency result in assay [2] was “inactive”. For the same compound, the Potency in assay [4] was > 46 µM (inactive) and > 20.6 µM (inactive); in assay [5], > 46 µM (inactive) and > 20.6 µM (inactive).

On to `Cn1c(=O)c2[nH]cnc2n(C)c1=O`, for which the outcome in assay [1], in assay [3], in assay [6], in assay [16] and in assay [19] was inactive. For the same compound, the Potency result in assay [2], in assay [15], in assay [17] and in assay [18] was “inactive” throughout. For the same compound, the Potency in assay [7], in [8], in [9], in assay [10], in assay [11] and in [12] was > 92 µM (inactive) in each case. Further, the activity change, negative = inhibition in assay [13] (at 17.2 µM (top of the series)) was -8.18% (inactive) and -8.96% (inactive) and 7.57% (inactive); in [13] (at 38 µM (top of the series)) it was 8.38% (inactive). Further, the activity change, negative = cytotoxicity in [14] was 8.85% (inactive).

With `CN1CCC(=C2c3ccccc3C=Cc3ccccc32)CC1`, the outcome in assay [1], in [3] and in [6] was inactive. The Potency result in [2] is “inactive”. Moreover, the activity change, negative = inhibition in assay [13] (at 17.2 µM (top of the series)) is -67.8% (active). For the same compound, the Potency in [4] is > 46 µM (inactive) and > 20.6 µM (inactive); in assay [5], > 46 µM (inactive) and > 20.6 µM (inactive).

As for `COc1nc(C)nc(Cl)c1NC1=NCCN1`, the compound was classed as inactive in assay [1], in [3] and in assay [6]. For the same compound, the Potency result in assay [2] is “inactive”. In addition, the activity change, negative = inhibition in assay [13] (at 17.2 µM (top of the series)) was -14.9% (inactive); in assay [13] (at 38 µM (top of the series)) it was 10.4% (inactive). In addition, the Potency in assay [4] was > 46 µM (inactive) and > 20.6 µM (inactive); in assay [5], > 46 µM (inactive) and > 20.6 µM (inactive).

With `CN1C(C(=O)Nc2ccccn2)=C(O)c2ccccc2S1(=O)=O`, the compound was called inactive in assay [1], in assay [3] and in assay [6]. The Potency entry in [2] is “inactive and 20 µM (active)”; in assay [4] it was > 46 µM (inactive) and > 20.6 µM (inactive); in [5], > 46 µM (inactive) and > 20.6 µM (inactive). Further, the activity change, negative = inhibition was 9.4% (inactive) and 2.14% (inactive) and -3.58% (inactive) in assay [13] (at 17.2 µM (top of the series)); -8.1% (inactive) in assay [13] (at 38 µM (top of the series)).

`N[C@@H](Cc1c[nH]c2ccc(O)cc12)C(=O)O`: the call in [1], in assay [3], in assay [6], in assay [16] and in assay [19] was inactive. Also, the Potency result in assay [2], in [15] and in assay [18] was “inactive” each time. The Potency was > 92 µM (inactive) in [7]; > 92 µM (inactive) in assay [9]; > 92 µM (inactive) in [10]; > 92 µM (inactive) in assay [11]; > 46 µM (inactive) in assay [4]; > 46 µM (inactive) in [5]. In addition, in assay [13] (at 38 µM (top of the series)), the activity change, negative = inhibition was -5.52% (inactive). The activity change, negative = cytotoxicity in assay [14] is -0.161% (inactive).
